Holding throughout (parameters): scale not given: direction of the effect not stated beside the values
For assay [1], the target named is Protein translocase subunit SecA (Escherichia coli (strain K12)) (UniProt P10408). Kind of assay: Assay to Identify E. coli SecA ATPase Inhibitors. The format is functional. The settings on record: 30 µM.
In assay [2] the target is T1, Ubiquitin-activating enzyme e1, putative (Leishmania donovani (strain BPK282A1)) (UniProt E9BSI1).
T1 sequence (whole entry): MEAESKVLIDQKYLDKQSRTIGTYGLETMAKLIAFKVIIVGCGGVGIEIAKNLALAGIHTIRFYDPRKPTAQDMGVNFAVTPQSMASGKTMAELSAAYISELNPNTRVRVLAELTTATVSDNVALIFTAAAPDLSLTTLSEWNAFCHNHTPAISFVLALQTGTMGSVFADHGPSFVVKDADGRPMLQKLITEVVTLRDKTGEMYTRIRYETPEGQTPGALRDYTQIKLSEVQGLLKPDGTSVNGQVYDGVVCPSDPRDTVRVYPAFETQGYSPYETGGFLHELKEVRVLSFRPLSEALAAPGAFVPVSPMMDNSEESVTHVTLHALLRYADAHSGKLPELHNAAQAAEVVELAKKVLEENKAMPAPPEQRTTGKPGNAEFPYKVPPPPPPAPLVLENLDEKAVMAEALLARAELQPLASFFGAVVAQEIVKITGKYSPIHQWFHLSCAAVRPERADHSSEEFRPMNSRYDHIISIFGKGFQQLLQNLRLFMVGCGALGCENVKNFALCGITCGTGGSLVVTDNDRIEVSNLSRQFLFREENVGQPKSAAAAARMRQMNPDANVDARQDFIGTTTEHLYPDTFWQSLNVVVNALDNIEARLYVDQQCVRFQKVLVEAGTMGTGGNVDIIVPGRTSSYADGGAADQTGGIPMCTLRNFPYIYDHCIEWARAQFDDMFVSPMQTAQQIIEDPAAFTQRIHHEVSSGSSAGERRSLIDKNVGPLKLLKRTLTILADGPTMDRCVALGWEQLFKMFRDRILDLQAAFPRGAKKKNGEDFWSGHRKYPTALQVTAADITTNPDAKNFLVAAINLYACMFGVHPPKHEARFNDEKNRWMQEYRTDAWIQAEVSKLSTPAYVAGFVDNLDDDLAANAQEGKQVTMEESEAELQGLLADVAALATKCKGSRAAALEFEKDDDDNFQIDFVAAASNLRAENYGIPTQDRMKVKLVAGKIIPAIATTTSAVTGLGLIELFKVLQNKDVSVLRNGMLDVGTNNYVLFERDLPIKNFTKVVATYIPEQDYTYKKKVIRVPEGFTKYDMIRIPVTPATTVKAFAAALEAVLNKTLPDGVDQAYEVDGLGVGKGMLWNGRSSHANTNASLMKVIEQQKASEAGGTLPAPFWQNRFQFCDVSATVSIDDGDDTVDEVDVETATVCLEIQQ
Description: Leishmania donovani Ubiquitin Activating Enzyme (LdE1). The format is functional. The settings on record: 30 µM.

Assay [3] concerns the target Sialic acid-binding Ig-like lectin 9 (Homo sapiens) (UniProt Q9Y336). Kind of assay: Hs-Siglec9 ALPHAscreen SOP 20170721. The conditions noted are these: 10 µM. On the technique in general: Alpha assays give light when donor and acceptor beads are brought close together.
The subject of another assay is Trypanosoma cruzi. Description: Trypanosoma cruzi phosphomannomutase and mannose-1-phosphate guanylyltransferase assay. The conditions noted are these: 10 µM. The format is functional.
Assay [4] concerns the target T2, Arginase-2, mitochondrial (Homo sapiens) (UniProt P78540).
T2 sequence (whole entry): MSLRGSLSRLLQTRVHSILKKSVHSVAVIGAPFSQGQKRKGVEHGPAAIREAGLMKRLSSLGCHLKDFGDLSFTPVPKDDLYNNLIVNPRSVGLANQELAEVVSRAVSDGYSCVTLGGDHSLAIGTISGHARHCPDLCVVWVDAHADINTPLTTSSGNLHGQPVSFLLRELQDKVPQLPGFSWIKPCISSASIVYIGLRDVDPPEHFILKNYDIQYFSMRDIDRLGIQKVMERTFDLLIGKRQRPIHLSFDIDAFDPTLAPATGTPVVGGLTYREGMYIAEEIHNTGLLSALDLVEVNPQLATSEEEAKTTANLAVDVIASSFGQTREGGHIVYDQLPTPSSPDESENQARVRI
Description: in vitro enzyme assay to detect the production of urea directly proportional to the activity of Arginase II. Note: in the data most compounds retested in dose-response had high values. The format is functional. The settings on record: 33.3 µM.

The target in assay [5] is T3, Proteasome subunit beta (Trypanosoma cruzi) (UniProt O96673).
T3 sequence (whole entry): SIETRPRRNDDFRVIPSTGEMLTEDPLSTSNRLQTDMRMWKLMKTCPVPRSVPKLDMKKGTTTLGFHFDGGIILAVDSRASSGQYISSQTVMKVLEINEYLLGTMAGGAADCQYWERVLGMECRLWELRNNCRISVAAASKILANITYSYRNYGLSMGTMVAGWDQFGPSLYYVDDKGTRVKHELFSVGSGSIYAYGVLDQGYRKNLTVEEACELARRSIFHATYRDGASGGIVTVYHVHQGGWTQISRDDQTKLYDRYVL
Description: Trypanosoma cruzi proteasome chymotrypsin-like activity (TcProtChymo) assay. Note: in the data most compounds retested in dose-response had high values. The format is functional. The settings on record: 9.37 µM.

The species named for the next assay is Homo sapiens. Kind of assay: To identify inhibition of the IFN signalling (Jak-Stat) pathway via expression of an eGFP reporter gene under the control of an IFN-stimulated response element (ISRE) containing MxA promoter. The format is functional. The settings on record: 30 µM. On the technique in general: A reporter such as luciferase makes a cellular process visible.

The target in assay [6] is T4, Tyrosyl-tRNA synthetase, putative (Trypanosoma cruzi (strain CL Brener)) (UniProt Q4DSP6).
T4 sequence (whole entry): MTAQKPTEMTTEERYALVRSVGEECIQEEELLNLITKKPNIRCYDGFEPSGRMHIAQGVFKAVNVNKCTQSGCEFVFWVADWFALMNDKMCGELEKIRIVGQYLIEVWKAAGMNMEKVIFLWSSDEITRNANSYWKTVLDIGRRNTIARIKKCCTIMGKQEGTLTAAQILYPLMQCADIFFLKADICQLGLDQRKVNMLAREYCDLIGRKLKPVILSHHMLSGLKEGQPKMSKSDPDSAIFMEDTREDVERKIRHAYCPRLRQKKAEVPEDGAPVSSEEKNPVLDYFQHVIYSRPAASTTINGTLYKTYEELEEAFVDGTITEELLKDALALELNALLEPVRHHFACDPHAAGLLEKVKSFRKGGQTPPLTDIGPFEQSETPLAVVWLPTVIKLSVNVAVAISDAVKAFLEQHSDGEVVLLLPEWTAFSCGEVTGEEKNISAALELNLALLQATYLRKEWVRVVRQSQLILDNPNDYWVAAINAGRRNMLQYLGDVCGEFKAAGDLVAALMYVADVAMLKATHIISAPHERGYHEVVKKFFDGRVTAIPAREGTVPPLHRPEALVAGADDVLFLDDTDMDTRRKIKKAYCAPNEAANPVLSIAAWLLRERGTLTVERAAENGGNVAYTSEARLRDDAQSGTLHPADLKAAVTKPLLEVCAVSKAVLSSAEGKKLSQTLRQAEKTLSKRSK
Description: Trypanosoma cruzi tyrosyl tRNA synthetase (TcYRS) _High Tyrosine SOP. Note: in the data most compounds retested in dose-response had high values. The format is functional. The settings on record: 30 µM.

Assay [7] has as its target T4, Tyrosyl-tRNA synthetase, putative (Trypanosoma cruzi (strain CL Brener)). Kind of assay: Trypanosoma cruzi tyrosyl tRNA synthetase (TcYRS) SOP. The format is functional. The conditions noted are these: 30 µM.
For assay [8], the target named is Chromo domain-containing protein 1 (Saccharomyces cerevisiae (strain ATCC 204508 / S288c) (Baker's yeast)) (UniProt P32657). Kind of assay: ScCHD-1 Enzyme Inhibition Assay. Note: in the data most compounds retested in dose-response had high values. The format is functional. The conditions noted are these: 30 µM.

This note sets out measurements from ChEMBL document CHEMBL3988442, “University of Dundee, Small-Polar-MMV Screening Library” (2021).

SMILES strings stand for the structures. For part of these data: Potency and affinity values are given separately.

Sequence of Sialic acid-binding Ig-like lectin 9 (Homo sapiens) (Q9Y336 whole entry): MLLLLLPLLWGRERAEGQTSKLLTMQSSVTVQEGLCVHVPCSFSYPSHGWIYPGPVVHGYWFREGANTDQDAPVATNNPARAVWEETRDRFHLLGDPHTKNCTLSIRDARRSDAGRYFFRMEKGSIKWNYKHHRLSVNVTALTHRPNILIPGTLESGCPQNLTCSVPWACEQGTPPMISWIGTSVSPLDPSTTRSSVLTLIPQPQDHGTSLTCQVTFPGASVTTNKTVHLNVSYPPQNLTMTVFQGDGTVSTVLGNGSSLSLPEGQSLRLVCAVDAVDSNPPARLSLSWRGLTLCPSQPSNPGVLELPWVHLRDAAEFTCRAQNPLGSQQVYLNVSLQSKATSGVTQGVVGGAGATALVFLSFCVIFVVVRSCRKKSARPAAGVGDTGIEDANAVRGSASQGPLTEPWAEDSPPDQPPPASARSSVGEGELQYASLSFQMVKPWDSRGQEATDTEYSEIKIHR
Sequence of Chromo domain-containing protein 1 (Saccharomyces cerevisiae (strain ATCC 204508 / S288c) (Baker's yeast)) (P32657 whole entry, the tested form may be a part): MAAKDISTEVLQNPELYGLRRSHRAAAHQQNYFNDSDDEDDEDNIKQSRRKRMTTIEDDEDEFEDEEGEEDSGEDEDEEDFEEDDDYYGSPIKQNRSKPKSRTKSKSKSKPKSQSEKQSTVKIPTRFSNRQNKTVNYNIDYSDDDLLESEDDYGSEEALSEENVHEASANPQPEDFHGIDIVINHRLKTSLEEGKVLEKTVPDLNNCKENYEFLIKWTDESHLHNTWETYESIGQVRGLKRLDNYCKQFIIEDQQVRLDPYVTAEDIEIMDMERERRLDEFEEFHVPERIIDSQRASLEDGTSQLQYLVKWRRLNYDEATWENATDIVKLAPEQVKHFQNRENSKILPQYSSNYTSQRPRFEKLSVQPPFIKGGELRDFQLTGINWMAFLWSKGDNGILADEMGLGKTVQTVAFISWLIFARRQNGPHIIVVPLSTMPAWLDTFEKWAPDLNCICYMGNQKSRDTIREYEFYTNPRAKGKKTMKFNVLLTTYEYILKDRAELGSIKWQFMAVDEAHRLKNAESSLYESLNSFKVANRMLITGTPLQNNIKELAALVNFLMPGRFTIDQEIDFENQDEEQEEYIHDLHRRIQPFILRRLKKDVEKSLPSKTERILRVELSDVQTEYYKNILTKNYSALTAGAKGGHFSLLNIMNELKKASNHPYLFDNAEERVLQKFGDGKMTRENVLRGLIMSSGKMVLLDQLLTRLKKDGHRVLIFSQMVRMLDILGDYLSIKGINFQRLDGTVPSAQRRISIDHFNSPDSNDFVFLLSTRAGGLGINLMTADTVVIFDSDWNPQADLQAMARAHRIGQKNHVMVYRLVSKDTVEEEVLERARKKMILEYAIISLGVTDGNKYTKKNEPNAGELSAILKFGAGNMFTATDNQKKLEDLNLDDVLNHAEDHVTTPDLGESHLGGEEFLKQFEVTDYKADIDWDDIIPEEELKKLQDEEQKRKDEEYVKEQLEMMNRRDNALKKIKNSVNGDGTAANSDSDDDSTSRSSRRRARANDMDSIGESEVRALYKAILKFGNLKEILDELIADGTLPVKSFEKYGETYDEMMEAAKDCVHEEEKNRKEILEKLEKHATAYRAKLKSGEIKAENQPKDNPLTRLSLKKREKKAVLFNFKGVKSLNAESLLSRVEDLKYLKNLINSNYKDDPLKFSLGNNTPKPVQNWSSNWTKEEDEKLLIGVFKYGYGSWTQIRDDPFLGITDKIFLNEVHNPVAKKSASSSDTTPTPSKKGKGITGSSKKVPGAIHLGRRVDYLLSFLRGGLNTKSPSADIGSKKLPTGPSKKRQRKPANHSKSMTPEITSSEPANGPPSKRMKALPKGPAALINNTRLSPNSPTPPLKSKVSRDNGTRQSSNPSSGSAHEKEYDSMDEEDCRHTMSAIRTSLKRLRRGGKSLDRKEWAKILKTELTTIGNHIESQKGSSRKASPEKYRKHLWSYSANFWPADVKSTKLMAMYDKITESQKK
Sequence of Protein translocase subunit SecA (Escherichia coli (strain K12)) (P10408 whole entry): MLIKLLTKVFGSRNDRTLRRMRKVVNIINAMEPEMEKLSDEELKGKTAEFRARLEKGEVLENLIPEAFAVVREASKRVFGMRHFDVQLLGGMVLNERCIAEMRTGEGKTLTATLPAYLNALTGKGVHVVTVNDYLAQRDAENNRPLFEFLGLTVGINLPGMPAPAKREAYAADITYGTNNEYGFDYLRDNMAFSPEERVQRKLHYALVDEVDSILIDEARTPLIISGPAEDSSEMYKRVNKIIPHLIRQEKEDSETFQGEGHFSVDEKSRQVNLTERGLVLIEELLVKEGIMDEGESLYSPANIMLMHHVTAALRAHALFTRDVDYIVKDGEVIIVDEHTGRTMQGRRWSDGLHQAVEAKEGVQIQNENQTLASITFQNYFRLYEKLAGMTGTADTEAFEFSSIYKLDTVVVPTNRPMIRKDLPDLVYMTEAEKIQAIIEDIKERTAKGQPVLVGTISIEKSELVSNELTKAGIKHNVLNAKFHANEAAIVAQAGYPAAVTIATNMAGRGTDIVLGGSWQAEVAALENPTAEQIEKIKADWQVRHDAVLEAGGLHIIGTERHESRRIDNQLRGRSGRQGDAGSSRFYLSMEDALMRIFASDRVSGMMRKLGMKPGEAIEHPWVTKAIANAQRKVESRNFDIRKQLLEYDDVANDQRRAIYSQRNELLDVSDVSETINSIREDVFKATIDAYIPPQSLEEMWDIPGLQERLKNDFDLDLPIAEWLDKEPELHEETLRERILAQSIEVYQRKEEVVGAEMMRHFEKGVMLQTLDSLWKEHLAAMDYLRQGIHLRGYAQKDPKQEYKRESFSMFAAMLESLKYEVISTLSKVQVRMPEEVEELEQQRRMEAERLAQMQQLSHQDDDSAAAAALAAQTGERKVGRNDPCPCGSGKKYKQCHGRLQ

For `O=C(c1ccnnc1)N1C[C@@H](OCC2CCOCC2)[C@H]2OCCC[C@H]21`, the Percent Effect in assay [1] was -4.07%; in [2], 1.3%; in assay [3], 6.81%; in the assay on Trypanosoma cruzi it was 5.55%; in assay [4], 14.6%; in assay [5], 0.618%. For the same compound, the Percent Effect in the assay filed under Homo sapiens was -6.79%; in assay [6] it was 0.526%; in assay [7], 7.69%; in [8], 96%.
With `O=C(NCc1cc[nH]n1)NCC(O)c1ccc(F)cc1F` (stereo not given), the Percent Effect in assay [1] was -0.475%; in assay [2] it was 8%; in assay [3] it was -0.795%; in the assay with Trypanosoma cruzi, -4.82%; in assay [4], -0.444%; in assay [5], 7.38%. For the same compound, the Percent Effect in the assay filed under Homo sapiens is -4.21%; in assay [6], 5.79%; in assay [7], 10.3%; in assay [8] it was -7.37%.
Take `CC(C)c1noc(CCC(=O)NCC2CCS(=O)(=O)C2)n1` (stereo not given): the Percent Effect in assay [1] is -2.91%; in assay [2] it was 21.3%; in [3] it was 0.895%; in the assay on Trypanosoma cruzi it was 2.81%; in assay [4] it was -0.444%; in assay [5] it was 12.3%. Besides, the Percent Effect is 1.69% in the assay listed under Homo sapiens, 1.58% in [6], 17.9% in [7] and -12.2% in [8].
Regarding `CNC(=O)CN1CCCC12CCN(C(=O)c1ccc(F)cc1)CC2`, the Percent Effect in [1] is -1.29%; in [2] it was 1.3%; in assay [3], -0.371%; in the assay on Trypanosoma cruzi, -6.75%; in assay [4] it was 3.2%; in [5] it was 8.33%. The Percent Effect in the assay listed under Homo sapiens was 22.8%; in [6], -0.966%; in [7], -5%; in assay [8] it was -4.71%.
As for `CCc1nc(CC(=O)N2CCCC2Cn2cccn2)cs1` (stereo not given), the Percent Effect in assay [1] was -2.88%; in [2], 2.67%; in assay [3], 6.12%; in the assay with Trypanosoma cruzi it was 0.402%; in assay [4], 4.43%; in assay [5] it was 6.19%. The Percent Effect in the assay filed under Homo sapiens is -17.2%; in assay [6], 2.63%; in assay [7], 7.69%; in assay [8], -10%.
As for `CCn1cc(CN2CCCC(c3[nH]ncc3S(C)(=O)=O)C2)cn1` (stereo not given), the Percent Effect in assay [1] is -3.37%; in [2], 14.7%; in assay [3] it was 8.19%; in the assay with Trypanosoma cruzi it was 2.56%; in [4], -0.885%; in assay [5], 7.55%. In addition, the Percent Effect in the assay filed under Homo sapiens was -4.1%; in [6], 4.23%; in [7], 15%; in assay [8], -23.9%.
As to `O=C(NCCOc1ccc(Cl)cc1)N1CCS(=O)(=O)CC1`, the Percent Effect in assay [1] was -5.3%; in assay [2] it was 5.13%; in assay [3] it was -7.37%; in the assay with Trypanosoma cruzi, 6.1%; in assay [4], -1.23%; in [5] it was 6.74%. Moreover, the Percent Effect was 3.33% in the assay filed under Homo sapiens, -0.478% in assay [6], 10.8% in assay [7] and -6.32% in assay [8].
Take `Cc1cnn(CC2CCCN2CC(=O)Nc2cc(C(C)(C)C)no2)c1` (stereo not given): the Percent Effect is -3.74% in [1]; 13% in [2]; 2.37% in [3]; 3.73% in the assay with Trypanosoma cruzi; -0.615% in assay [4]; 6.84% in [5]. Also, the Percent Effect in the assay filed under Homo sapiens was 2.79%; in [6], 7.84%; in [7], 28.2%; in assay [8], -8.5%.
In the case of `CCOCC1CC2(CCN(C(=O)c3ccccn3)CC2)CO1` (stereo not given), the Percent Effect in assay [1] is -5.71%; in assay [2], -1.3%; in assay [3] it was 4.48%; in the assay with Trypanosoma cruzi, -0.876%; in assay [4], -3.64%; in assay [5], 9.44%. Further, the Percent Effect in the assay filed under Homo sapiens is -3.04%; in [6] it was 1.58%; in assay [7], 2.56%; in assay [8] it was -2.76%.
As to `CCOc1ncccc1NC(=O)NC1CCCN(c2ncccn2)C1` (stereo not given), the Percent Effect in assay [1] was 0.363%; in assay [2], 23.4%; in assay [3], 1.83%; in the assay on Trypanosoma cruzi it was 4.66%; in assay [4], -8.4%; in assay [5] it was 13.3%. Moreover, the Percent Effect in the assay filed under Homo sapiens is 8.06%; in assay [6] it was 11.8%; in assay [7] it was 30.6%; in assay [8] it was -4.97%.
In the case of `O=C1CC(c2ccccc2)C2(CCN(Cc3ccccn3)CC2)N1` (stereo not given), the Percent Effect in assay [1] was 0.295%; in [2] it was 22.1%; in [3] it was -3.53%; in the assay with Trypanosoma cruzi, -5.25%; in assay [4] it was 3.2%; in assay [5], 8.33%. Also, the Percent Effect was 18.5% in the assay listed under Homo sapiens, 7.73% in [6], 15% in [7] and -9.1% in assay [8].
For `O=C(c1ccc2c(c1)OCO2)N1CCN(c2cnccn2)CC1`, the Percent Effect in assay [1] is -4.95%; in [2], 12.8%; in assay [3], -0.564%; with Trypanosoma cruzi, -1.6%; in assay [4], 4.51%; in assay [5], 10.2%. Besides, the Percent Effect in the assay listed under Homo sapiens was 16%; in assay [6] it was 5.26%; in assay [7], 13.2%; in assay [8], -6.8%.
